Values joined by “and” are separate entries in the source; they are usually repeats but may differ in a detail not shown here. Identical values can stand only once. Active and inactive are the calls of the source.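 Rule for the calls: active = compounds whose cell count with miR-34 switched on is under 0.7 times the count with it off; inactive = the rest.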
Assay: viability loss with induced miR-34 in A549 – imaging, A549 dox-inducible miR-34, nuclei and caspase counts, primary screen (AID 1347080); note: test concentration not given here
Settings: A549 miR-34 inducible, Hoechst nuclei count, 48 h
[1] = stronger effect = lower value, cell number ratio, induced over uninduced
[2] = measured here: relative caspase fold change +Dox/-Dox
[3] = measured here: total cells with miR-34 induction, stronger effect = lower value
[4] = measured here: total cells without miR-34 induction

Structure (SMILES)	fold change [1]	fold change [2]	cell count [3]	cell count [4]
CC(C)Oc1ccc(Cc2ccc(NC3=NCCN3)cc2)cc1	0.976 (inactive)	0.967	5900	6040
CCCCCNC1=C(c2cn(C)c3ccccc23)C(=O)N(C)C1=O	0.981 (inactive)	1.69	6020	6140
CC(=O)O[C@@]12CO[C@@H]1C[C@H](O)[C@@]1(C)C(=O)[C@H](OC(=O)O)C3=C(C)[C@@H](OC(=O)[C@H](O)[C@@H](NC(=O)c4ccccc4)c4ccccc4)C[C@@](O)([C@@H](OC(=O)c4ccccc4)C12)C3(C)C (stereo partly drawn)	1.13 (inactive)	0.603	1340	1180
CCCCC[C@@H](O)/C=C/[C@H]1C=CC(=O)[C@@H]1CCCCCCC(=O)O	0.9 (inactive)	0.638	4870	5400
CCCCCCCCCCCCCCOc1ccc(C(=O)O)o1	0.937 (inactive)	1	5650	6030
C=CCN(C)CCCCCCOc1ccc(C(=O)c2ccc(Br)cc2)c(F)c1	1.01 (inactive)	0.704	5700	5660
CCCCCCCCCCCCCCNC(=O)C1CCCCC1	0.905 (inactive)	0.661	4920	5430
COc1ccc2cc(CC(=O)O)ccc2c1	0.964 (inactive)	1.2	5630	5840
CCCCC[C@H](O)/C=C/[C@@H]1[C@@H](C/C=C\CCCC(=O)N(C)C)[C@@H](O)C[C@H]1O	0.94 (inactive)	1.13	5150	5480
CCCCC[C@H](O)/C=C/[C@@H]1[C@@H](C/C=C\CCCC(=O)NC(CO)CO)[C@@H](O)C[C@H]1O	1.01 (inactive)	1.3	6050	5980
CCCCC[C@@H](O)/C=C/[C@H]1[C@H](O)CC(=O)[C@@H]1CCCCCCC(=O)O	0.974 (inactive)	1.39	5460	5600
CCCCCCCCCCCCCCCCOC[C@H](COP(=O)([O-])OCC[N+](C)(C)C)SC(=O)CCCCCC	0.987 (inactive)	1.56	5880	5950
O=C(O)/C=C/CCCCCCCCC(=O)O	0.99 (inactive)	1.16	5830	5890
NCCCNCCCCN(CCCN)[N+]([O-])=NO	1.02 (inactive)	1.33	5980	5880
CCCCC[C@H](O)/C=C/[C@H]1C(=O)C[C@H](O)[C@@H]1C/C=C/CCCC(=O)O	0.96 (inactive)	1.11	5890	6130
O=C(O)CCC/C=C\C[C@@H]1[C@@H](/C=C/C(=O)COc2cccc(C(F)(F)F)c2)[C@H](O)C[C@@H]1O	0.949 (inactive)	0.381	6020	6340
O=C(O)CCC/C=C\C[C@H]1[C@@H](O)CC(=O)[C@@H]1/C=C/[C@@H](O)CCc1ccccc1	0.982 (inactive)	1.03	5860	5960
CCCCCCCCCC(=O)NC(CN1CCOCC1)C(O)c1ccccc1 (stereo not drawn)	1.03 (inactive)	0.968	5830	5670
CCCCC[C@H](O)/C=C/[C@@H]1[C@@H](C/C=C\CCCCCC(=O)O)[C@@H](O)C[C@H]1O	0.876 (inactive)	0.899	5260	6000

Structure (SMILES)	fold change [1]	fold change [2]	cell count [3]	cell count [4]
CCCCCC(=O)/C=C/C=O	1.01 (inactive)	1.61	5770	5720
CCCCCCCCCCCCCCCC(=O)SCCOP(=O)([O-])OCC[N+](C)(C)C	1.04 (inactive)	0.949	6100	5890
CCCCCCCCCSCCCCCCCC(=O)O	0.943 (inactive)	0.653	5310	5640
CCCCC[C@H](O)/C=C/[C@H]1C(=O)C[C@H](O)[C@@H]1C/C=C\CCCC(=O)OC	0.892 (inactive)	0.761	5010	5620
O=Cc1cccc2[nH]ccc12	1.14 (inactive)	0.821	6070	5350
CCCCC[C@H](O)/C=C/[C@@H]1[C@H]2C/C=C\CCCC(=O)O[C@H]2C[C@H]1O	0.977 (inactive)	1.29	5860	5990
CCCCC/C=C\C/C=C\C/C=C\C/C=C\CCCC(=O)O[C@H](COCCCCCCCCCCCCCCCC)COP(=O)([O-])OCC[N+](C)(C)C	0.94 (inactive) and 0.936 (inactive)	1.77 and 0.976	5550 and 5760	5910 and 6160
CCCCCCCC/C=C\CCCCCCCC(=O)N[C@@H](CO)C(=O)O	1.01 (inactive)	1.73	5230	5180
CCCCC[C@H](O)/C=C/[C@H]1[C@H](O)CC(=O)[C@@H]1CCCCCCCO	0.891 (inactive)	2.02	5100	5730
CCCCCCCCCCCCCCCCOC[C@@H](O)COP(=O)(O)O	0.944 (inactive)	0.298	5730	6070
CCCCCCCCCCCCCCCCOC[C@H](COP(=O)([O-])OCC[N+](C)(C)C)SC(C)=O	0.92 (inactive)	0.945	4720	5130
O=C(O)c1c[nH]c2c(ccc3cccnc32)c1=O	0.93 (inactive)	0.866	5740	6180
C/C=C/C[C@@H](C)[C@@H](O)[C@H]1C(=O)N[C@@H](CC)C(=O)N(C)CC(=O)N(C)[C@@H](CC(C)C)C(=O)N[C@@H](C(C)C)C(=O)N(C)[C@@H](CC(C)C)C(=O)N[C@@H](C)C(=O)NC(C)C(=O)N(C)[C@@H](CC(C)C)C(=O)N(C)[C@@H](CC(C)C)C(=O)N(C)[C@@H](C(C)C)C(=O)N1C (stereo partly drawn)	1.02 (inactive)	1.6	2270	2230
CCCCC/C=C\C/C=C\CCCC/C=C\CCCC(=O)O	0.985 (inactive)	0.344	5360	5440
CC/C=C\C/C=C\C/C=C\CCCCCCCC(=O)N[C@@H](Cc1ccc(O)cc1)C(=O)O	0.852 (inactive)	2.46	5060	5940
CCCCCCCCCCCCCCCCCCCCCC(=O)NCCS(=O)(=O)O	0.845 (inactive)	0.367	5140	6090
CCCCCC(=O)/C=C/[C@H]1[C@H](O)CC(=O)[C@@H]1CCCCCCC(=O)O	1.03 (inactive)	1.35	5840	5690
CC\C=C/C=C/C=C/C=C\CCCCCCCC(=O)O	0.875 (inactive)	0.385	4740	5410
NCc1cccc2ccncc12	0.913 (inactive)	0.524	5270	5780

Structure (SMILES)	fold change [1]	fold change [2]	cell count [3]	cell count [4]
CS(=O)(=O)NC(=O)CCCCCCCCCC=C(Br)Br	0.853 (inactive)	1.19	4860	5700
COc1cc([C@@H]2c3cc4c(cc3[C@@H](OC3OC5COC(C)OC5C(O)C3O)[C@H]3COC(=O)[C@H]23)OCO4)cc(OC)c1O (stereo partly drawn)	0.828 (inactive)	1.04	1840	2230
C=C1C[C@@H](O)[C@H](/C=C/[C@@H](O)CCCCC)[C@H]1C/C=C\CCCC(=O)O	0.899 (inactive)	1.24	5620	6250
CCc1c(OCCCCCC(C)(C)c2nn[nH]n2)cc(O)cc1C(C)=O	1.03 (inactive)	0.73	6030	5840
COc1ccc(C2=N[C@@H](c3ccc(Cl)cc3)[C@@H](c3ccc(Cl)cc3)N2C(=O)N2CCNC(=O)C2)c(OC(C)C)c1	1.1 (inactive)	0.974	4290	3920
O=C(CN=C(c1ccccc1)c1ccccc1)OCc1ccccc1	0.875 (inactive)	1.1	5290	6050
COc1cc(/C=C/c2ccc(Cl)cc2)cc(OC)c1	1.01 (inactive)	0.802	6120	6070
O=C1N[C@@H]2[C@@H](O)[C@@H](O)[C@H](O)[C@@H](CO)N2C1=O	0.921 (inactive)	0.979	4980	5410
CCCCC[C@H](O)/C=C/[C@H]1[C@H](O)CC(=O)[C@@H]1CCCCCCCCC(=O)O	0.947 (inactive)	1.98	5400	5700
CC(C)CCCCCCC/C=C/C(=O)O	0.859 (inactive)	0.582	5080	5910
O=C(O)CCC/C=C/C[C@@H]1[C@@H](/C=C/[C@@H](O)COc2cccc(C(F)(F)F)c2)[C@H](O)C[C@@H]1O	0.985 (inactive)	1.11	6470	6570
CCCCCCCCCCCCC/C=C/[C@H](O)[C@@H](CO)NC(=O)CCCCCCCCCCCCCCCCCCCCCCC	0.979 (inactive)	0.918	5890	6010
O=C(O)CCC/C=C\C[C@@H]1[C@@H](CCC(=O)CCc2ccccc2)[C@H](O)C[C@@H]1O	0.934 (inactive)	1.4	5970	6390
Cc1c(C(=O)c2ccccc2)c(N)c(-c2ccccc2)n1Cc1ccc(Cl)cc1	0.936 (inactive)	1.39	5890	6290
CCCCCC(=O)CC[C@H]1[C@H](O)CC(=O)[C@@H]1CCCCCCC(=O)O	0.94 (inactive)	1.43	5620	5980
CCCCC[C@@H](O)/C=C/[C@@H]1[C@@H](C/C=C\CCCC(=O)O)[C@@H](O)C[C@H]1O	0.977 (inactive)	1.24	5960	6100
Nc1nc2c([nH]c(=O)n2[C@@H]2O[C@H](CO)[C@@H](O)[C@H]2O)c(=O)[nH]1	1.03 (inactive)	0.878	5770	5600
CCCCC1C(=O)CC[C@H]2[C@@H]1CC(=O)[C@@H]2CCCCCCC(=O)O (stereo partly drawn)	0.957 (inactive)	0.967	5230	5460
CCCCC[C@H](O)/C=C/[C@H]1CCC(=O)[C@@H]1C/C=C\CCCC(=O)O	0.932 (inactive)	1.35	6060	6510

— PubChem BioAssay
